# Compounds with a hit are over-represented: about 4.5% of the library has one in this group of screens.
# 697 NFkB inh = inhibitors of the PMA/ionomycin-induced NF-kB reporter in 697 B cells. AID 435022. 697 B-cell NF-kB luciferase reporter, 16 h. hit rate 0.33% among 330,000. inhibition, % at 4 µM; in the data active means inhibition above about 35%
# aSyn UTR inh = 5' untranslated region of α-synuclein, MLPCN primary screen. hit rate 0.82% among 300,000. alpha-synuclein 5'UTR reporter, inhibitor activity. AID 1813. inhibition, % (tested at 7.5 µM); in the data active means inhibition above about 60%;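 further: H4 neuroglioblastoma cells stably carrying SNCA 5'UTR luciferase fusion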
# Mdm2 MdmX PPI = inhibitors of human Mdm2/MdmX interaction; O15151+Q00987; SaOS-2 split-luciferase Mdm2/MdmX complementation, luminescence; inhibition, % at 8 µM; hit rate 3% among 330,000; AID 485346;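 active means inhibition of at least 50% at 8 µM in the primary screen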
# Jurkat NFkB inh = lowers PMA/ionomycin-induced NF-kB signal in Jurkat cells | PMA/ionomycin-induced NF-kB luciferase reporter, luminescence | inhibition, % at 4 µM | hit rate 0.53% among 330,000; in the data active means inhibition above about 50%
# Gli-Sufu antag = antagonists of Gli-Sufu signaling; Sufu-KO-LIGHT fibroblasts, Gli luciferase reporter luminescence; inhibition, % at 5 µM; hit rate 0.74% among 340,000;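 active means inhibition above about 55%, limit read from the data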
# CSC inhib = cancer stem cell inhibition; cancer stem cell-like cells viability, luminescence; hit rate 1.1% among 300,000; inhibition, % at 7.5 µM; in the data active means inhibition above about 75%; tested in HMLE shEcad cells
# 697 NFkB conf = lowers PMA/ionomycin-induced NF-kB signal in 697 B cells; shares compounds with 697 NFkB inh; 697 B-cell NF-kB luciferase, 16 h; inhibition, % at 4 µM; hit rate 35% among 2,000; AID 449746; in the data active means inhibition mostly above about 28%, no sharp cut-off; inactive means mostly below about 22%
# Mdm2-MdmX conf = human Mdm2/MdmX binding inhibition, confirmed; inhibition, % at 8 µM; luminescent assay; AID 489028; hit rate 55% among 10,000; shares compounds with Mdm2 MdmX PPI; in the data active means inhibition above about 40%
# Full FLuc ctr = counter-screen for Mdm2/MdmX inhibitors: full-length luciferase. inhibition, % at 8 µM. shares compounds with Mdm2 MdmX PPI. SaOS-2 full-length luciferase counterscreen, luminescence. hit rate 77% among 6,200;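 active means mean inhibition at 8 µM reaching about 37%, which flags the compound as non-specific, limit read from the data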;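 further: p53-null SaOS-2 cells with luciferase driven by a doxycycline-inducible promoter; compound on cells about two nights before reading with doxycycline added after day one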
# A number is an active result; . = inactive; / = no result shown.
SMILES,697 NFkB inh,aSyn UTR inh,Mdm2 MdmX PPI,Jurkat NFkB inh,Gli-Sufu antag,CSC inhib,697 NFkB conf,Mdm2-MdmX conf,Full FLuc ctr
Cc1cc(C)c2c(N)c(C(=O)Nc3ncc(C)s3)sc2n1,.,/,79,.,67,/,.,81,55
CC1=Nc2cc(C(=O)N3CCCC3)ccc2Sc2c(C)ccc(C)c21,.,.,90,.,.,.,.,67,.
CCN(CC)S(=O)(=O)c1ccc2oc(Nc3ccc(OC)cc3)nc2c1,.,.,.,.,.,.,/,/,/
CC(CCC(=O)NN)C1CCC2C3CCC4CC(O)CCC4(C)C3CCC12C (stereo not drawn),/,/,/,/,.,/,/,/,/
CCn1c(=S)[nH]c2cc(S(=O)(=O)N3CCCCC3)ccc21,36,.,82,.,.,.,30,49,84
COC(=O)[C@@H]1CC[C@H](C)[C@@H](c2ccc(C)cc2)N1C(=O)c1ccc(/C=N/O[C@@H](C)c2cn([C@H](CO)Cc3ccccc3)nn2)cc1,52,.,88,.,/,.,.,66,51
COC(=O)c1c(-c2ccccc2)csc1NC(=O)c1c(-c2ccccc2)noc1C,.,65,97,.,.,.,.,95,53
Cn1c(=O)n(C)c2cc(NC(=O)CSc3nnc(-c4ccccc4O)n3-c3ccccc3)ccc21,36,.,58,.,.,.,41,.,/
CCN1C(=O)c2cccc3c(S(=O)(=O)N4CCC(C)CC4)ccc1c23,41,/,83,.,.,.,46,42,83
Cc1cc(NC(=O)COC(=O)c2c(Cl)cccc2Cl)no1,.,/,88,.,.,/,.,59,54
COc1cc(/C=N/NC(=O)c2cc(-c3cccc(OC(C)C)c3)nc3ccccc23)ccc1O,.,.,88,.,.,.,.,59,57
COc1cccc(/C=N/n2c(-c3ccco3)nc3ccccc3c2=O)c1OC,.,.,.,.,.,.,/,/,/
C[C@H]1C=CC(=O)O[C@H]1c1ccccc1,46,.,50,.,.,.,.,.,/
Cc1ccc(NC(=O)NC(=O)CN2CCCC2c2ccc3c(c2)OCCO3)cc1C (stereo not drawn),.,/,.,.,.,/,/,/,/
COc1ccc(OCc2cccc(C(=O)Nc3cc(C)on3)c2)cc1,91,66,.,.,.,.,77,.,/
CCOC(=O)C1(CCOc2ccccc2)CCN(C(=O)c2ccc(-n3cccn3)cc2)CC1,.,.,.,.,.,.,/,/,/
CN(CCCC(=O)N1CCCC(C(N)=O)C1)S(=O)(=O)c1ccc(F)cc1 (stereo not drawn),.,.,.,.,.,.,/,/,/
O=C(Cc1coc2ccc3ccccc3c12)Nc1nnc(C2CC2)s1,.,.,74,.,.,.,.,83,38
Cc1cc(C)n(CC(=O)N2CCCC(N3CCN(c4ccc(F)cc4)CC3)C2)n1 (stereo not drawn),.,.,.,.,.,.,/,/,/
COc1ccc2nc(C)cc(Sc3nc4ccccc4s3)c2c1,42,.,78,.,.,.,38,.,/
COc1ccc(OC)c(NC(=O)C2=C(C)Nc3ncnn3C2c2cccs2)c1 (stereo not drawn),.,.,.,.,.,.,/,/,/
COCc1cc(=O)n2[nH]cc(-c3ccccc3)c2n1,.,.,.,.,.,.,/,/,/
COc1ccc(S(=O)(=O)Nc2cc3c(C(C)=O)c(C)oc3c3ccccc23)cc1,41,82,67,.,.,.,32,70,80
Cc1ccc(-c2nc3nc4ccccc4nc3n2Cc2ccco2)cc1,.,.,.,.,.,.,.,/,/
NC(=O)c1nsc(C(=O)N(c2ccccc2F)C(C(=O)NCc2ccccc2)c2ccc(O)cc2)c1N (stereo not drawn),35,.,52,.,.,.,.,66,77
SMILES,697 NFkB inh,aSyn UTR inh,Mdm2 MdmX PPI,Jurkat NFkB inh,Gli-Sufu antag,CSC inhib,697 NFkB conf,Mdm2-MdmX conf,Full FLuc ctr
CCN(Cc1ccccc1)S(=O)(=O)c1ccc(C(=O)N(CCCN(C)C)c2nc3ccc(F)cc3s2)cc1,.,.,.,.,.,.,/,/,/
NS(=O)(=O)OCC(Cc1ccccc1)N1C(=O)c2ccccc2C1=O (stereo not drawn),.,.,.,.,.,.,/,/,/
Cc1ccc(C(C(=O)NCCc2ccccc2)N(C(=O)c2csnn2)C2CC2)o1 (stereo not drawn),.,.,.,.,.,.,/,/,/
COc1cc(/C=N/NC(=O)c2sc3nc(C)cc(C)c3c2N)ccc1O,43,.,73,.,.,.,.,52,64
CCn1c(=S)sc2c(=O)n(CC(=O)Nc3cccc(Cl)c3)c(C)nc21,.,.,.,.,.,.,/,/,/
C/C(=N\NC(=O)c1nnn(-c2nonc2N)c1C(C)C)c1ccncc1,.,.,.,.,.,.,/,/,/
Cc1cccc(-n2c(CNC(=O)c3ccc(S(=O)(=O)N(C)C)cc3)nnc2SCC(=O)Nc2ccc(F)cc2)c1,.,.,.,.,.,.,/,/,/
Cc1nc2c(-c3ccccc3)cnn2c(N)c1-c1ccccc1,.,.,83,.,56,.,.,77,148
Cc1ccc(NC(=O)O/N=C/c2c(C)nn(C(C)(C)C)c2C)cc1Cl,63,77,80,.,.,.,78,92,54
Cc1nn(-c2cccc(Cl)c2)c(Cl)c1/C=N/NC(=O)c1cccs1,.,.,78,.,.,.,.,54,48
CCNC(=S)N/N=C/c1ccc(C(=O)O)cc1,.,.,.,.,.,.,/,/,/
CCOC(=O)C1CCN(C(=O)CCc2c(C)nc3c(-c4ccc(F)cc4)c(C)nn3c2C)CC1,.,.,.,.,.,.,/,/,/
CCOC(=O)Cc1csc(Nc2ccc(Cl)cc2)n1,.,.,.,.,.,.,/,/,/
COc1cc(NC(=S)NCCC(c2ccccc2)c2ccccc2)c(OC)cc1Cl,.,.,.,.,.,.,/,/,/
Cc1nnc2ccc(-c3cccc(NS(=O)(=O)c4ccccc4[N+](=O)[O-])c3)nn12,40,.,56,.,.,.,.,55,82
COc1ccc(/C=C2\N=C(SC)N(c3ccccc3OC)C2=O)cc1,.,.,98,.,.,.,.,94,47
COc1c(O)cccc1[C@@H](O)C1CCN(CCc2ccc(F)cc2)CC1,.,.,.,.,.,.,/,/,/
CC(=O)Nc1ccc(S(=O)(=O)Oc2ccc3c(c2)C(C)=CC(C)(C)N3)cc1,.,.,98,.,/,.,.,79,.
C#CCn1c(S(=O)(=O)Cc2ccc(F)cc2)nc(-c2ccccc2)c1-c1ccccc1,.,.,97,.,.,.,.,91,52
COc1ccc(OCc2cccc(C(=O)Nn3cc([N+](=O)[O-])cn3)c2)cc1,93,.,79,.,.,.,83,71,.
O=C(CCCc1ccccc1)c1ccc2c(c1)OCCO2,.,86,90,.,.,.,.,88,57

# Compound activity from PubChem BioAssay.
